# In all, about 81,000 sequences were measured (“one-hybrid fitness for binding NBS DNA”: median about -0.1, highest 2% from about 0.36 on). The full list was thinned out, with the highest values kept by preference.
# B1: Caulobacter ParB omega fusion; a variant is named by its letters at X, in order, B8GW30 (parent)
# chain: MESVVVGEPGMSEGRRGLGRGLSALLGEVDAAPAQAPGEQLGGSREAPIEILQRNPDQPRRTFREEDLEDLSNSIREKGVLQPILVRPSPDTAGEYQIVAGERAWRAAQRAGLKTVPIMVRELDDLAVLEIGIIENVQRADLNVLEEALSYKVLMEKFERTQENIAQTIGKSXSHVANXMRLLXLPDEVQSYLVSGELTAXHARAIAAAADPVALAKQIIEGGLSVRETEALARKAPNLSAGKSKGGRPPRVKDTDTQALESDLSSVLGLDVSIDHRGSTGTLTITYATLEQLDDLCNRLTRGI
# Variants of: B1
# Test: one-hybrid fitness for binding NBS DNA (the Noc-binding site; scaled: cognate 1, non-cognate 0); higher = stronger binding
# Conditions: with NBS DNA site
# Method in brief: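 Values were rescaled so that cognate is 1 and non-cognate is 0. Each is a fitness, the log change in a variant's read ratio to wild type from Illumina reads of plasmids before and after selection, with three replicate libraries pooled and variants under 10 reads dropped. Selection of the Caulobacter ParB libraries, four specificity codons randomised, used E. coli USO with a HIS3 reporter, site 19 bp from the promoter, on M9-minus-histidine with 0.1 mM IPTG and 5 mM 3-AT for 48 hours at 37°C.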
row,Variant,one-hybrid fitness for binding NBS DNA
1,RVGN,≤ 0.2
2,RVGP,≤ 0.2
3,AKNC,≤ 0.2
4,RDQV,≤ 0.2
5,QMHW,≤ 0.2
6,MIEP,≤ 0.2
7,EVLS,≤ 0.2
8,MMLC,≤ 0.2
9,CVFT,≤ 0.2
10,HSNA,≤ 0.2
11,QYRS,0.644
12,QYRP,0.216
13,QYRD,≤ 0.2
14,QYIS,0.202
15,QYYS,0.312
16,QYYH,≤ 0.2
17,QYRN,0.38
18,QYDH,≤ 0.2
19,QYRH,0.541
20,GEPE,≤ 0.2
21,HWPK,≤ 0.2
22,GQSC,≤ 0.2
23,RFKM,≤ 0.2
24,AIRM,≤ 0.2
25,RFKN,≤ 0.2
26,RHKS,0.57

row,Variant,one-hybrid fitness for binding NBS DNA
1,RHKN,0.205
2,RCKS,0.612
3,RLKD,≤ 0.2
4,RFKS,0.444
5,RCKD,≤ 0.2
6,RPKS,≤ 0.2
7,RLKS,0.554
8,RLKN,≤ 0.2
9,RHKP,≤ 0.2
10,RFKH,≤ 0.2
11,TSAW,≤ 0.2
12,RVSW,≤ 0.2
13,DRFC,≤ 0.2
14,SYSC,≤ 0.2
15,PYQW,≤ 0.2
16,SPAY,≤ 0.2
17,KNRG,≤ 0.2
18,RAKS,0.571
19,RAVS,0.239
20,RIKP,≤ 0.2
21,RIKS,0.499
22,RAKH,0.36
23,RSKD,≤ 0.2
24,RIVS,≤ 0.2
25,RSKS,0.567
26,RSVS,0.285

row,Variant,one-hybrid fitness for binding NBS DNA
1,HGYR,≤ 0.2
2,STVP,≤ 0.2
3,PRHI,≤ 0.2
4,VTRH,≤ 0.2
5,QTNL,0.214
6,RIAD,≤ 0.2
7,RLFT,0.238
8,RIAT,0.376
9,RLAD,≤ 0.2
10,RSAT,0.414
11,RDAT,≤ 0.2
12,RMFT,0.261
13,RSAN,≤ 0.2
14,RMAP,≤ 0.2
15,RMAT,0.426
16,RIFT,≤ 0.2
17,RLAT,0.423
18,LYNV,≤ 0.2
19,GATD,≤ 0.2
20,PPMS,≤ 0.2
21,HKTC,≤ 0.2
22,MLVG,≤ 0.2
23,YTRD,≤ 0.2
24,RCAV,≤ 0.2
25,RPAT,≤ 0.2
26,RCAT,0.515

row,Variant,one-hybrid fitness for binding NBS DNA
1,RHFT,0.245
2,RAAT,0.364
3,RHAH,≤ 0.2
4,RFAT,≤ 0.2
5,RAAP,≤ 0.2
6,RHAT,0.432
7,RAFT,0.242
8,TFCI,≤ 0.2
9,NDTY,≤ 0.2
10,AWHV,≤ 0.2
11,HGAR,≤ 0.2
12,EIKR,≤ 0.2
13,WKER,≤ 0.2
14,RSQP,≤ 0.2
15,RFQR,0.282
16,RSQR,0.44
17,RDQR,≤ 0.2
18,RPQR,≤ 0.2
19,RCQR,0.512
20,FPQS,≤ 0.2
21,RQKQ,0.244
22,RQSS,0.446
23,RQDS,≤ 0.2
24,RQSN,≤ 0.2
25,RQNH,0.34
26,RQKT,0.63

row,Variant,one-hybrid fitness for binding NBS DNA
1,RQNS,0.48
2,RQHK,≤ 0.2
3,RQHF,≤ 0.2
4,RQHT,0.417
5,RQSP,≤ 0.2
6,RQVT,0.216
7,SYHE,≤ 0.2
8,SRKD,≤ 0.2
9,HWGA,≤ 0.2
10,RMER,0.227
11,EGHG,≤ 0.2
12,DQTE,≤ 0.2
13,MCRV,≤ 0.2
14,RQFT,0.204
15,RQDT,0.268
16,RQNP,≤ 0.2
17,RQCT,0.382
18,RQGT,0.351
19,RQSG,≤ 0.2
20,RQCP,≤ 0.2
21,RQNT,0.53
22,RQAD,≤ 0.2
23,RQAT,0.385
24,RQST,0.474
25,RQCH,≤ 0.2
26,SAEQ,≤ 0.2

row,Variant,one-hybrid fitness for binding NBS DNA
1,SIIG,≤ 0.2
2,HRTH,≤ 0.2
3,VQPC,≤ 0.2
4,RQRT,0.615
5,RQPT,≤ 0.2
6,RQAH,≤ 0.2
7,RQYT,0.353
8,RQFS,0.206
9,RQAS,0.38
10,PKKW,≤ 0.2
11,TRLN,≤ 0.2
12,IGRT,≤ 0.2
13,QQYV,≤ 0.2
14,QQKV,0.533
15,QQRV,0.493
16,QQVV,≤ 0.2
17,QQDV,≤ 0.2
18,QQFV,≤ 0.2
19,VRMV,≤ 0.2
20,RSFA,≤ 0.2
21,RRAA,0.664
22,RCAA,0.234
23,RRFA,0.569
24,RCFA,≤ 0.2
25,RPAA,≤ 0.2
